Results published in PubChem BioAssay (EPA / NIEHS).
Several values for one entry are separate records, joined by “and”; a condition that tells them apart may be missing. Equal values may be shown once. Records with an inconclusive call do not appear. Where a structure was tested more than once in an assay, its records may differ in their call. Activity calls are given as the source filed them. How the source made its calls, unless noted: active means hit-call score of the fitted dose curve at least 0.9, where 1 is the maximum; inactive means score below 0.9.

Experiments:
[1] = CCTE_Shafer_MEA_dev_per_burst_spike_percent: CCTE's Neural Network Formation Assay for Percent of Spikes in a Burst, Shafer Lab (AID 2284032);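 on AC50: fitted as a decrease in burst spike percentage below DMSO baseline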
Procedure, shortened: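 Value is trapezoidal AUC over recordings on days 5, 7, 9 and 12 of the well-mean fraction of spikes falling in single-electrode bursts; rat cortical cultures exposed continuously from plating, treatment renewed DIV 5 and 9, fitted downward against DMSO.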

[2] = CCTE_Shafer_MEA_dev_active_electrodes_number: CCTE's Neural Network Formation Assay for Number of Active Electrodes, Shafer Lab (AID 2284040; active means hit-call score of the fitted dose curve at least 0.9, where 1 is the maximum;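 on AC50: potency for loss of active electrodes versus DMSO so lower counts are hits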)
Procedure, shortened: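 Counts electrodes per well firing at least 5 spikes/min, recorded on days 5, 7, 9 and 12 in rat cortical cultures dosed continuously from plating (treatment refreshed DIV 5, 9). Value is the area under the curve over recordings, fitted downward relative to DMSO.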

[3] = CCTE_Shafer_MEA_dev_burst_rate: CCTE's Neural Network Formation Assay for Burst Rate, Shafer Lab (AID 2284042);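 on AC50: potency for loss of burst rate below DMSO control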
Procedure, shortened: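 Exposure ran continuously over 12 days of network development in rat cortical cultures, with compound refreshed during full media changes on DIV 5 and 9. Single-electrode bursts per recording time, well-mean over active electrodes, trapezoidal AUC across days 5–12, fitted downward relative to DMSO.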

[4] = CCTE_Shafer_MEA_dev_bursting_electrodes_number: CCTE's Neural Network Formation Assay for Number of Bursting Electrodes, Shafer Lab (AID 2284043; active means hit-call score of the fitted dose curve at least 0.9, where 1 is the maximum;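 on AC50: potency is for loss of bursting electrodes relative to DMSO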)
Procedure, shortened: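 Number of electrodes reaching ≥1 burst every 2 min was recorded at DIV 5, 7, 9 and 12 and collapsed as trapezoidal area under the curve. Cultures were rat cortical neurons on MEA plates, dosed continuously from plating with medium and treatment refreshed on DIV 5 and 9.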

[5] = CCTE_Shafer_MEA_dev_per_burst_interspike_interval: CCTE's Neural Network Formation Assay for Burst Interspike Interval, Shafer Lab (AID 2284044);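 on AC50: potency for a decrease of within-burst interspike interval below DMSO level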
Procedure, shortened: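 Spontaneous activity of maturing rat cortical networks is recorded on DIV 5, 7, 9 and 12 under chronic compound exposure beginning at plating. Endpoint: burst interspike interval well-mean, collapsed into trapezoidal AUC and fitted in the negative direction relative to DMSO.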

[6] = CCTE_Shafer_MEA_dev_burst_duration_mean: CCTE's Neural Network Formation Assay for Mean Burst Duration, Shafer Lab (AID 2284045);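 on AC50: curve fitted for loss meaning shorter burst duration than DMSO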
Procedure, shortened: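 Mean single-electrode burst duration (first to last spike), averaged over bursting electrodes per well, then integrated as area-under-curve across recordings at days 5, 7, 9 and 12. Rat cortical cultures on MEAs, compound present from plating, refreshed at feeds.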

[7] = CCTE_Shafer_MEA_dev_inter_network_spike_interval_mean: CCTE's Neural Network Formation Assay for Mean Inter-network Spike Interval, Shafer Lab (AID 2284047);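 on AC50: potency for a decrease in mean inter-network spike interval below DMSO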
Procedure, shortened: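 Mean time between consecutive network-spike peaks, recorded extracellularly (adaptive spike detection) on DIV 5, 7, 9 and 12, summarized as trapezoidal AUC. Rat cortical cultures on MEAs dosed continuously days 0–12, re-dosed at feeds; loss-of-signal fit relative to DMSO.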

[8] = target: Estrogen receptor (Homo sapiens) (UniProt P03372); assay: CCTE_Deisenroth_AIME_384WELL_LUC_Inactive: CCTE's 384-well Estrogen Receptor Transactivation Assay without AIME metabolic competence (ERTA luciferase; metabolism negative), Deisenroth Lab (AID 2284038; active means hit-call score of the fitted dose curve at least 0.9, where 1 is the maximum;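 further: VM7Luc4E2 breast cells given medium preincubated 2 h with S9-free microspheres; hits raise estrogen receptor luciferase signal so potencies reflect agonists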)
Procedure, shortened: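 VM7Luc4E2 ER transactivation, luciferase bioluminescence after 24 h, using medium pre-incubated 2 h with S9-free alginate microspheres. Concentrations 0.002–200 uM; gain of signal fitted relative to 17beta-estradiol.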

[9] = target: Estrogen receptor (Homo sapiens) (UniProt P03372); assay: CCTE_Deisenroth_AIME_384WELL_LUC_Shift: CCTE's 384-well Estrogen Receptor Transactivation Assay with AIME metabolic competence data shift (ERTA luciferase; difference in metabolism positive and negative), Deisenroth Lab (AID 2284041);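 further: shift is response with S9 minus without S9 so positive means metabolism raised ER signal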
Procedure, shortened: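 Test chemicals (0.002–200 uM, 10-point) were pre-incubated 2 h with alginate microspheres containing phenobarbital/beta-naphthoflavone-induced male Sprague Dawley rat liver S9 or water, then medium was transferred to VM7Luc4E2 cells for 24 h luciferase readout; shift = S9-positive minus S9-negative normalized response.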

[10] = CCTE_Deisenroth_AIME_384WELL_CTox_Active: Cytotoxicity Assessment (CTOX) in CCTE's 384-well Estrogen Receptor Transactivation Assay with AIME metabolic competence (metabolism positive), Deisenroth Lab (AID 2284037; active means hit-call score of the fitted dose curve at least 0.9, where 1 is the maximum;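 further: chemicals first conditioned 2 h by alginate-bound induced rat liver S9 before cells; activity means signal loss indicating cell death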)
Procedure, shortened: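 Cytotoxicity in VM7Luc4E2 breast cells, 24 hour, measured as protease-substrate fluorescence loss, after 2-hour metabolic conditioning with induced rat hepatic S9 in alginate microspheres. Concentrations 0.002 - 200 uM, 10 points, bidirectional fitting.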

Chain of Estrogen receptor (Homo sapiens) (P03372 whole entry, looked up): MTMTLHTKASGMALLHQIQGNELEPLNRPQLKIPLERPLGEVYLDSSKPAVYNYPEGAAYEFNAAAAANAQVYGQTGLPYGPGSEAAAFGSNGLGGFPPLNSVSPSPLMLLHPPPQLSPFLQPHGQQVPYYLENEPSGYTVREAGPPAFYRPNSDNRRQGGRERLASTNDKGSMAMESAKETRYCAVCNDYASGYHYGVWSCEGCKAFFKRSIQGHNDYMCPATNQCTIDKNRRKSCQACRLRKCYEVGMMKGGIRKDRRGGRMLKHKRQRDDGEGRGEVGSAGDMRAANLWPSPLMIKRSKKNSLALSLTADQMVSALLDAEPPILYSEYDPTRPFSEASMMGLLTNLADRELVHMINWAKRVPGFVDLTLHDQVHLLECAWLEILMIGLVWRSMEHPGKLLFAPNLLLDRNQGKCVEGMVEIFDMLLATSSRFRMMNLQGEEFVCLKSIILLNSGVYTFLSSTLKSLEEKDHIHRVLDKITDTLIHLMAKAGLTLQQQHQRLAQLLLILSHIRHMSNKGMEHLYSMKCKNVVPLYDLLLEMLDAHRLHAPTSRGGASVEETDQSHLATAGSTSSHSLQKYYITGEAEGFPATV

SMILES: NC(=O)N1c2ccccc2C=Cc2ccccc21
- outcome [1]: inactive
- outcome [2]: inactive
- outcome [3]: inactive
- outcome [4]: inactive
- outcome [5]: inactive
- outcome [6]: inactive
- outcome [7]: inactive

SMILES: Nc1ccn([C@@H]2O[C@H](CO)[C@@H](O)[C@@H]2O)c(=O)n1
- AC50 [1]: 138 nM (active) and 298 nM (active)
- AC50 [2]: 185 nM (active) and 303 nM (active)
- AC50 [3]: 120 nM (active) and 1.09 µM (active)
- AC50 [4]: 195 nM (active) and 215 nM (active)
- AC50 [5]: 254 nM (active)
- outcome [5]: inactive
- AC50 [6]: 248 nM (active) and 1.85 µM (active)
- AC50 [7]: 140 nM (active)
- outcome [7]: inactive

SMILES: CCCC(CCC)C(=O)O
- outcome [1]: inactive
- outcome [2]: inactive
- outcome [3]: inactive
- outcome [4]: inactive
- outcome [5]: inactive
- outcome [6]: inactive

SMILES: CCOc1ccc2[nH]cc(C(=O)NCc3ccccc3)c(=O)c2n1
- outcome [1]: inactive
- outcome [8]: inactive
- AC50 [2]: 1.23 µM (active)
- outcome [9]: inactive
- outcome [3]: inactive
- AC50 [4]: 804 nM (active)
- outcome [5]: inactive
- outcome [6]: inactive
- outcome [7]: inactive

SMILES: C[C@]12C=CC(=O)C=C1CC[C@H]1[C@@H]3C[C@@H](O)[C@](O)(C(=O)CO)[C@@]3(C)C[C@H](O)[C@@]12F
- outcome [1]: inactive
- outcome [2]: inactive
- outcome [3]: inactive
- outcome [4]: inactive
- outcome [5]: inactive
- outcome [7]: inactive

SMILES: Cn1cc[nH]c1=S
- outcome [1]: inactive
- outcome [2]: inactive
- outcome [3]: inactive
- outcome [4]: inactive
- outcome [5]: inactive
- outcome [6]: inactive
- outcome [7]: inactive

SMILES: OC(Cn1cncn1)(Cn1cncn1)c1ccc(F)cc1F
- outcome [1]: inactive
- outcome [2]: inactive
- outcome [3]: inactive
- outcome [5]: inactive
- outcome [6]: inactive
- AC50 [7]: 3830 nM (active)

SMILES: NCC(F)(F)C(F)(F)C(F)(F)C(F)(F)F
- outcome [1]: inactive
- outcome [2]: inactive
- outcome [3]: inactive
- outcome [4]: inactive
- outcome [5]: inactive
- outcome [6]: inactive
- outcome [7]: inactive

SMILES: c1ccc2cc3ccccc3cc2c1
- outcome [1]: inactive
- outcome [2]: inactive
- outcome [3]: inactive
- outcome [4]: inactive
- outcome [5]: inactive
- outcome [6]: inactive
- outcome [7]: inactive

SMILES: FC(F)(F)C(F)(F)C(F)(F)C(F)(F)C(F)(F)C(F)(F)I
- outcome [1]: inactive
- outcome [2]: inactive
- outcome [3]: inactive
- outcome [4]: inactive
- outcome [5]: inactive
- outcome [6]: inactive
- outcome [7]: inactive

SMILES: FC(F)(F)COC(OCC(F)(F)F)OCC(F)(F)F
- outcome [1]: inactive
- outcome [2]: inactive
- outcome [3]: inactive
- outcome [4]: inactive
- outcome [5]: inactive
- outcome [6]: inactive
- outcome [7]: inactive

SMILES: OCCOCCOCCO
- outcome [10]: inactive
- outcome [8]: inactive
- outcome [9]: inactive

SMILES: c1ccc2c(c1)-c1cccc3c1c-2cc1ccccc13
- outcome [1]: inactive
- outcome [10]: inactive
- outcome [8]: inactive
- AC50 [2]: 7.57 µM (active)
- outcome [9]: inactive
- outcome [3]: inactive
- AC50 [4]: 5070 nM (active)
- outcome [5]: inactive
- outcome [6]: inactive
- outcome [7]: inactive

SMILES: O=C(Cl)C(F)(F)C(F)(F)C(F)(F)C(=O)Cl
- AC50 [1]: 15 µM (active)
- outcome [2]: inactive
- outcome [3]: inactive
- outcome [4]: inactive
- outcome [5]: inactive
- outcome [6]: inactive
- outcome [7]: inactive

SMILES: COc1cc2c(c(OC)c1OC)-c1ccc(OC)c(=O)cc1[C@@H](NC(C)=O)CC2
- AC50 [1]: 0.0285 µM (active)
- AC50 [10]: 19800 nM (active)
- outcome [8]: inactive
- AC50 [2]: 0.0284 µM (active)
- outcome [9]: inactive
- AC50 [3]: 27.6 nM (active)
- AC50 [4]: 27 nM (active)
- AC50 [5]: 6.47 nM (active)
- AC50 [6]: 6.51 nM (active)
- AC50 [7]: 26.2 nM (active)

SMILES: CC[C@H](C)C(=O)O[C@H]1C[C@H](O)C=C2C=C[C@H](C)[C@H](CC[C@@H](O)C[C@@H](O)CC(=O)O)[C@H]21
- AC50 [1]: 1.92 µM (active)
- AC50 [2]: 2.28 µM (active)
- outcome [3]: inactive
- outcome [5]: inactive
- outcome [6]: inactive
- outcome [7]: inactive

SMILES: OC(O)(C(F)C(O)(O)C(F)(F)F)C(F)(F)F
- outcome [1]: inactive
- AC50 [2]: 3.9 µM (active)
- outcome [2]: inactive
- outcome [3]: inactive
- outcome [4]: inactive
- outcome [5]: inactive
- outcome [6]: inactive
- outcome [7]: inactive

SMILES: OCCC(F)(F)C(F)(F)C(F)(F)C(F)(F)F
- outcome [1]: inactive
- outcome [2]: inactive
- outcome [3]: inactive
- outcome [5]: inactive
- outcome [6]: inactive
- outcome [7]: inactive

SMILES: CCN(CC)C(=S)SSC(=S)N(CC)CC
- AC50 [1]: 143 nM (active) and 47.8 nM (active)
- outcome [10]: inactive
- AC50 [2]: 118 nM (active) and 54.8 nM (active)
- outcome [9]: inactive
- AC50 [3]: 124 nM (active) and 50 nM (active)
- AC50 [4]: 108 nM (active) and 46.3 nM (active)
- AC50 [5]: 157 nM (active) and 39.7 nM (active)
- AC50 [6]: 103 nM (active) and 38.3 nM (active)
- AC50 [7]: 225 nM (active) and 91.6 nM (active)

SMILES: NNC(=O)c1ccncc1
- outcome [1]: inactive
- outcome [2]: inactive
- outcome [3]: inactive
- AC50 [4]: 595 nM (active)
- outcome [5]: inactive
- outcome [6]: inactive
- outcome [7]: inactive

SMILES: COS(C)(=O)=O
- outcome [10]: inactive
- outcome [8]: inactive
- outcome [9]: inactive

SMILES: CCCCCOC(C)=O
- outcome [10]: inactive
- outcome [8]: inactive
- outcome [9]: inactive

SMILES: CCn1nc(C)c2c1C(=O)NCC(c1ccc(O)cc1)=N2
- outcome [8]: inactive
- outcome [9]: inactive

SMILES: CCCCC(CC)C(=O)OCCOCCOCCOC(=O)C(CC)CCCC (centres undefined)
- outcome [8]: inactive
- outcome [9]: inactive

SMILES: O=C1CN(N=Cc2ccc([N+](=O)[O-])o2)C(=O)N1
- outcome [10]: inactive
- outcome [8]: inactive
- outcome [9]: inactive

SMILES: CC(C)CCCCCCOC(=O)C1CCCCC1C(=O)OCCCCCCC(C)C (centres undefined)
- outcome [10]: inactive
- outcome [8]: inactive
- outcome [9]: inactive

SMILES: CC(=O)c1ccccc1
- outcome [10]: inactive
- outcome [8]: inactive
- outcome [9]: inactive

SMILES: NC(=O)NN=Cc1ccc([N+](=O)[O-])o1
- AC50 [10]: 116000 nM (active)
- outcome [9]: inactive

SMILES: c1ccc2ncccc2c1
- outcome [8]: inactive
- outcome [9]: inactive

SMILES: OCC(CO)(CO)CO
- outcome [8]: inactive
- outcome [9]: inactive

SMILES: CCOC(N)=O
- outcome [10]: inactive
- outcome [8]: inactive
- outcome [9]: inactive

SMILES: CCc1ccc(O)c(C(C)(C)C)c1
- outcome [10]: inactive
- outcome [9]: inactive

SMILES: c1ccc(C(O[C@@H]2CCCN(CCc3ccc4c(c3)OCO4)C2)c2ccccc2)cc1
- outcome [10]: inactive
- outcome [8]: inactive
- outcome [9]: inactive

SMILES: C=CCc1cc(S(=O)(=O)c2ccc(O)c(CC=C)c2)ccc1O
- AC50 [10]: 169000 nM (active)
- outcome [9]: inactive

SMILES: CC(C)CC(C)O (centres undefined)
- outcome [10]: inactive
- outcome [8]: inactive
- outcome [9]: inactive

SMILES: OCc1ccccc1
- outcome [10]: inactive
- outcome [8]: inactive
- outcome [9]: inactive

SMILES: CCCc1ccccc1
- outcome [10]: inactive
- outcome [8]: inactive
- outcome [9]: inactive

SMILES: CCCCOC(=O)c1ccccc1
- outcome [10]: inactive
- outcome [8]: inactive
- outcome [9]: inactive

SMILES: C[C@@H](Oc1ccc(CNC(=O)c2cccnc2Oc2ccc3c(c2)OCO3)c(F)c1)C(=O)O
- outcome [10]: inactive
- outcome [8]: inactive
- outcome [9]: inactive

SMILES: CC(C)c1nnc2ccc(-c3ocnc3-c3cc(F)ccc3F)cn12
- outcome [8]: inactive
- outcome [9]: inactive

SMILES: CCc1cccc(CC)c1N
- outcome [10]: inactive
- outcome [8]: inactive
- outcome [9]: inactive
